Source: PubChem
Cav32 inh: Cav3.2 calcium influx blockers – cell-based, Fluo-4 calcium fluorescence, FDSS, MLSMR library, primary screen; Voltage-dependent T-type calcium channel subunit alpha-1H (Homo sapiens), O95180; Cav3.2-expressing cells; active compounds read low; B-score at 10 µM; 100,000 compounds, 4% hits;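 active = single-dose well whose peak fluorescence ratio is a statistical outlier from its plate by either plate-standardised score or position-corrected B-score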
DAT uptake mod: changed hDAT dopamine uptake under cocaine IC80, either direction, primary screen, cocaine antagonist project, cell-based, LLC-PK1 hDAT, [14C]-dopamine uptake, MLSMR; LLC-PK1 hDAT cells, [14C]-dopamine uptake with cocaine IC80; actives deviate in either direction; B-score at 10 µM; Sodium-dependent dopamine transporter (Homo sapiens), Q01959; 110,000 compounds, 1.3% hits;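 active = Z score or B-score, a plate-position-corrected score, falls beyond the plate's 99.7% confidence bounds, in either direction; inactive = both scores lie inside the 99.7% bounds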;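 also: scored against the spread of the other compound wells on the same plate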
Target sequence (Q01959 whole entry, looked up): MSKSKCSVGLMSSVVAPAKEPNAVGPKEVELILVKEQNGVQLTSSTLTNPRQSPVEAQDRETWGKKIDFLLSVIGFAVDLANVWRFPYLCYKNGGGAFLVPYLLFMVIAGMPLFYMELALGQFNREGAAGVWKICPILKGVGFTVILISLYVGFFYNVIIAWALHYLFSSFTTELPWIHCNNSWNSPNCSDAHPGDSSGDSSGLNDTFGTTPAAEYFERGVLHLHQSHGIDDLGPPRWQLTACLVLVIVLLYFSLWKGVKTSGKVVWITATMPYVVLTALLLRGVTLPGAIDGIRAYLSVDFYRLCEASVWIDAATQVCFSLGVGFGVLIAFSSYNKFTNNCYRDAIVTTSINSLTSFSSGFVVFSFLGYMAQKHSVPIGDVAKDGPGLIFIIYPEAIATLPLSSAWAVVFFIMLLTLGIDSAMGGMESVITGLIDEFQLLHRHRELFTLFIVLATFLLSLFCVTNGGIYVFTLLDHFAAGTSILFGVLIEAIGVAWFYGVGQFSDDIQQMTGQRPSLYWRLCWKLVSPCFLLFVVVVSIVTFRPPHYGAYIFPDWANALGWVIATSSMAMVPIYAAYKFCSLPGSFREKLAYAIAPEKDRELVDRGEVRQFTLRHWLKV
D1 mod: D1 CRE-luciferase signal change, two-sided – cell-based, HEK293 D1, dopamine EC30, D1 allosteric modulator project, primary screen; D(1A) dopamine receptor (Homo sapiens), P21728; dopamine EC30 potentiation; actives deviate in either direction; B-score at 10 µM; 58,000 compounds, 5.9% hits; AID 641, 2007;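 active = luminescence count or its row- and column-corrected plate score outside the 99.7% band of the plate's sample wells, on either side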
PostGolgi ctrl: growth inhibition of yeast control strain, primary screen, counter-screen for post-Golgi transport modulator project; efflux-deficient yeast background strain, growth absorbance A615, 16 h; inhibition, % at 10 µM; 98,000 compounds, 5% hits; AID 738, 2007
PostGolgi yeast: phenotypic screen on post-Golgi transport, primary screen; AID 739, 2007; inhibition, % at 10 µM; 98,000 compounds, 0.9% hits; post-Golgi transport phenotypic cell assay;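 also: yeast cells grown in 1536-well plates; yeast grown about 18 h at 30C before absorbance read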
PLAP activator: PLAP enzyme activators, biochemical, luminescence, HTS; Alkaline phosphatase, placental type (Homo sapiens), P05187; purified PLAP enzyme, luminescent substrate read-out; active compounds read high; activation fold at 20 µM; 96,000 compounds, 1.2% hits; AID 696, 2007; in the data active = activation fold above about 2
D1 mod confirm: D1 receptor positive allosteric modulators, retest, confirmation, cell-based, HEK293 D1, CRE-luciferase, duplicate | shares compounds with D1 mod | dopamine EC30 potentiation; active compounds read high | luminescence at 10 µM | 2,200 compounds, 88% hits | AID 642, 2007;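 active = luminescence in either of two replicates above the same-plate mean plus 3 SD of the low-dose dopamine control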
D1 no dopamine: D1 receptor agonism without dopamine, confirmation, mechanism study for D1 allosteric modulator project, cell-based, HEK293 D1, CRE-luciferase, secondary assay 1; luminescence at 10 µM; 1,900 compounds, 0.8% hits; luminescence, no dopamine; active compounds read high; shares compounds with D1 mod; in the data active = luminescence above about 3900
Isoprot counter: counter-screen for D1 modulators: isoproterenol response in HEK293 cells; calls only at 10 µM; shares compounds with D1 mod; AID 647; HEK293 D1 CRE-luciferase, isoproterenol EC30 counter-screen; 2,200 compounds, 63% hits;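 active = luminescence in either replicate above plate mean of wells with a partly effective reference agonist dose plus 3 SD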;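 also: isoproterenol raises cAMP through native beta-adrenoceptor Gs so signal bypasses D1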
Starred values were filed as active, the others as inactive; i = inactive; . = no result shown; + = active, no number. Sampled rows, rich in hits. Any-hit rate of the full collection: about 12%. Rule as the data show it, unless noted: active = inhibition above about 30%; inactive = the rest.

SMILES	Cav32 inh	DAT uptake mod	D1 mod	PostGolgi ctrl	PostGolgi yeast	PLAP activator	D1 mod confirm	D1 no dopamine	Isoprot counter
CCOC(=O)c1c(N)sc2c1CCCC2	1.1	0.17	5.2*	8	-7	1.1	15712*	1680	+
COC(=O)c1sccc1NC(=O)c1cc(C)on1	.	.	3.4*	16	-2	1	10948*	1860	+
Cc1cc2nc(-c3ccco3)cc(C(F)(F)F)n2n1	-0.11	-0.012	32*	5	-5	1	22332*	.	+
Nc1nc(N2CCOCC2)nc(N(c2ccccc2)c2ccccc2)n1	1	1.8	1.1	1	-6	1	.	.	.
Cc1ccc(CNC(=O)CCNC(=O)c2ccco2)cc1	0.42	-0.95	.	12	-2	0.9	.	.	.
N#Cc1c(-c2ccccc2)cc(-c2ccco2)c(C#N)c1N	.	.	2.9*	6	10	1.1	6724*	.	i
CC(=O)c1c(C)[nH]c(C(=O)OCn2nnc3ccccc3c2=O)c1C	-0.039	0.0039	2.4*	23	25	1.2	5372	.	i
O=C(c1ccco1)N1CCN(C(=O)c2cc3c(=O)oc4ccccc4c3s2)CC1	-0.16	-0.063	0.89	11	4	1	.	.	.
O=S(=O)(NC1CCCCCC1)c1cccc2cccnc12	-0.025	-0.42	5.5*	11	18	0.9	9760*	1524	+
N#CC1=C(N)SC(N)=C(C#N)C1CCC1CCCCC1	-0.11	-1.1	-1.4	9	-2	1	.	.	.
COc1cc2c(cc1OC)C(C)N(C(=O)C1COc3ccccc3O1)CC2 (stereo not drawn)	.	0.017	7.3*	13	9	1.4	19292*	1592	+
Cc1ccc(S(=O)(=O)n2cc(-c3ccccc3)c(N)n2)cc1	-3.5	-0.87	.	25	25	0.6	.	.	.
COc1ccc(NC(=O)CN(c2ccc(C(C)C)cc2)S(=O)(=O)c2c(C)noc2C)cc1OC	-0.81	-0.075	3*	11	-1	0.8	4788	1104	i
Cc1cccc(-c2c3c(=O)n(C)c(=O)n(C)c3cn2C(C)C)c1	0.71	.	14*	15	-1	0.9	15796*	1340	+
Cc1ccccc1Nc1nc(N)nc(CSc2nc3ccccc3c(=O)n2C)n1	0.37	-0.45	.	8	1	1	.	.	.
CCS(=O)(=O)NCCc1cc2ccc(C)cc2[nH]c1=O	-0.4	0.3	0.48	8	18	0.9	.	.	.
CCC(c1nnnn1Cc1cccs1)N1CCN(C2CCCC2)CC1 (stereo not drawn)	-0.41	-0.079	-0.22	26	-1	1	.	.	.
Cc1cccc(OCCCCCn2ccnc2)c1	-0.017	0.6	-0.52	3	-6	0.7	.	.	.
Clc1ccccc1Cn1nnc2c(Nc3ccccc3)ncnc21	-0.26	0.23	1.3	16	-3	0.8	.	.	.
CCOC(=O)C1=C(C)OC(N)=C(C#N)C1c1cc(OC)c2c(c1)OCO2 (stereo not drawn)	-0.21	0.51	2.8	4	-10	0.9	.	.	.
CCc1sc(C(=O)NC2CCN(C)CC2)cc1Br	0.98	-0.72	-3.7	4	5	1.4	.	.	.
CC1CN(Cc2nc3c(c(=O)n(C)c(=O)n3C)n2CCc2ccccc2)CC(C)O1 (stereo not drawn)	0.34	0.24	0.68	.	.	.	.	.	.
CCc1ccc(-c2nc(CN3CCC(C(=O)N4CCN(c5ccccn5)CC4)CC3)c(C)o2)cc1	.	.	7.1*	11	25	1.7	6240*	.	+
COc1cc(C2C(C#N)=C(N)Oc3cc(N(C)C)ccc32)cc2c1OCO2 (stereo not drawn)	-2.4	-1.4	7.3*	18	-1	1.2	15056*	1964	+
CCOC(=O)C(C)Oc1cccc2c(=O)n(CC(=O)NCc3ccco3)ccc12 (stereo not drawn)	0.48	-1.3	3.3*	5	-11	.	6652*	1628	i
SMILES	Cav32 inh	DAT uptake mod	D1 mod	PostGolgi ctrl	PostGolgi yeast	PLAP activator	D1 mod confirm	D1 no dopamine	Isoprot counter
CCc1nc2ccccc2c(C(=O)OCC(=O)NCc2ccco2)c1C	0.29	0.27	4.4*	0	4	1.3	8196*	1524	i
CCN1C(=O)CC(C(=O)Nc2ccc(F)cc2)SC1=Nc1cccc(OC)c1 (stereo not drawn)	.	.	1	25	-3	1	.	.	.
Cc1ccc(-c2cc(C(F)F)nc(NCc3cccnc3)n2)cc1	-4.4*	-0.12	13*	44*	1	.	16464*	.	+
O=C(CCSc1nc2ccccc2o1)N1CCOCC1	-0.1	0.024	3.6*	3	-1	.	7988*	1548	i
COc1cccc(Cn2c(-c3cccs3)noc2=O)c1	0.075	0.39	3.9*	-8	-12	0.9	8904*	.	+
O=C(Cc1ccccc1)N1CCN(C(=O)c2cccs2)CC1	0.18	0.17	0.44	7	5	0.8	.	.	.
Clc1ccc(-n2nnc(-c3ncc[nH]3)n2)cc1Cl	0.54	0.09	.	.	.	.	.	.	.
CCOC(=O)c1cc2c(=O)n3ccccc3nc2n(CCCOC)c1=NC(C)=O	.	.	4.7*	17	16	1.1	9064*	.	i
CCOC(=O)N1CCC(Nc2c(-c3ccccc3)c(=O)c2=O)CC1	1.5	1.7	.	6	-2	1	.	.	.
COc1ccc2nc3oc(C(=O)N4CCN(c5cccc(Cl)c5)CC4)cc3cc2c1	-3.7	0.025	3.6*	35*	0	1.4	5456	1484	i
O=C(Nc1cccnc1)c1ccc(S(=O)(=O)N2CCCCCC2)cc1	0.27	1.2	.	19	-5	1.2	.	.	.
CCCCCn1c(-c2ccco2)nc2nc3ccccc3nc21	.	.	12*	21	-15	1.4	18024*	1828	+
Cc1ccccc1N1C(=O)c2ccccc2NC1c1ccncc1 (stereo not drawn)	0.13	-0.46	.	.	.	.	.	.	.
COc1ccc(Cc2nn3c(-c4cc(OC)c(OC)c(OC)c4)nnc3s2)cc1	-0.053	0.74	4.7*	35*	19	1.7	8960*	1520	+
